Structures can show the parent of a compound that is named as a salt.
tested on: Saccharomyces cerevisiae BY4741 SeMeCo community; test: z-score of subpopulation abundance vs DMSO median, subpopulation auxotrophic for HU; higher = larger share of this subpopulation than in DMSO controls; settings: 10 µM; 24 h; SM minimal medium; subpopulation (auxotrophy): HU
How it was run: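 Scoring was based on each subpopulation's abundance, expressed as a z-score against the vehicle-well median. A Saccharomyces cerevisiae BY4741 community with four plasmids, each restoring one auxotrophy and encoding a distinct fluorescent protein, was pre-grown overnight to OD600 1.0, diluted to 0.3, and added at 70 µl to 384-well plates acoustically predosed with library drugs (10 µM final). It then grew 24 h in minimal SM medium before paraformaldehyde fixation and automated confocal microscopy, with single-auxotroph fluorescent strains setting thresholds and autofluorescence correction.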

SMILES | z-score of subpopulation abundance
C=C[C@]1(C)C[C@@H](OC(=O)CSC(C)(C)CNC(=O)[C@H](N)C(C)C)[C@]2(C)[C@H](C)CC[C@]3(CCC(=O)[C@H]32)[C@@H](C)[C@@H]1O [Valnemulin HCl] | 1.22
C[N+]1(C)CCC(=C(c2ccccc2)c2ccccc2)CC1 [Diphemanil Methylsulfate] | -0.13
CC[C@H]1OC(=O)[C@H](C)[C@@H](O[C@H]2C[C@@](C)(OC)[C@@H](O)[C@H](C)O2)[C@H](C)[C@@H](O[C@@H]2O[C@H](C)C[C@H](N(C)C)[C@H]2O)[C@](C)(O)C[C@@H](C)/C(=N\OCOCCOC)[C@H](C)[C@@H](O)[C@]1(C)O [Roxithromycin] | 0.46
NCc1ccccc1CC(=O)N[C@@H]1C(=O)N2C(C(=O)O)=C(CSc3nnnn3CC(=O)O)CS[C@H]12 [Ceforanide] | 0.2
CC(C(=O)O)c1cccc(C(=O)c2ccccc2)c1 (stereo unspecified) [Ketoprofen] | -0.66
C#C[C@]1(O)CC[C@H]2[C@@H]3CCC4=Cc5oncc5C[C@]4(C)[C@H]3CC[C@@]21C [Danazol] | 0.32
CC(C(O)c1ccc(O)cc1)N1CCC(Cc2ccccc2)CC1 (stereo unspecified) [Ifenprodil Tartrate] | -0.43
Cc1ncc([N+](=O)[O-])n1C [Dimetridazole] | 0.17
CC(=O)OCC[N+](C)(C)C [Acetylcholine iodide] | -0.12
CC(=O)N1CCN(c2ccc(OCC3COC(Cn4ccnc4)(c4ccc(Cl)cc4Cl)O3)cc2)CC1 (stereo unspecified) [Ketoconazole] | -0.29
CN1C2CCCC1CC(NC(=O)c1nn(C)c3ccccc13)C2 (stereo unspecified) [Granisetron HCl] | -0.52

— the supplement of paper PMC8975748
